“And” between values parts separate entries of the source, which are not always exact repeats. Equal entries are not always repeated. Results filed as inconclusive are left out. The source made the active and inactive calls. Unless noted, the call rests on the fitted dose curve; in most records, active means well fitted curve in the direction sought with a large enough effect in the repeat runs; inconclusive means weak or mixed curves; inactive means no such curve, though single readings can be large; an effect the other way counts as inactive or inconclusive.
Tests used:
[1] = molecular target: Estrogen receptor (Homo sapiens) (UniProt P03372); test: qHTS assay to identify small molecule antagonists of the estrogen receptor alpha (ER-alpha) signaling pathway using the BG1 cell line in the presence of 0.1 nM 17-beta-estradiol (AID 1259244); further: nearly all actives have a fitted effect of over 50% in size; further: potency means the concentration at half of the fitted maximal effect
Outline: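 Luminescence after ONE-Glo (30 min, room temperature) measured ERE-luciferase activity in VM7Luc4E2 cells treated 22 h with compound and 0.1 nM final 17beta-estradiol as stimulator.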

[2] = qHTS assay to identify small molecule HDAC inhibitors (AID 1259364);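 further: wild-type HCT-116 cells with endogenous class I/II HDAC activity; top concentration of the series differs between compounds; nearly all actives have a fitted effect of over 45% in size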
Outline: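 HCT-116 (wild type), 1,500 cells/well, overnight; compound 2 hr 37C 5% CO2; HDAC-Glo I/II reagent 30 min RT; luminescence readout.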

[3] = qHTS assay to identify small molecule HDAC inhibitors - cell viability counter screen (AID 1259365); further: series mostly up to about 92 µM; nearly all actives have a fitted effect of over 50% in size
Outline: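 CellTiter-Glo luminescence (30 min, room temperature) reported viability after a 2 h compound exposure at 37 C. Cells: wild-type HCT-116, 1,500 per well, seeded the night before.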

[4] = qHTS assay to identify small molecule agonists of the sonic hedgehog signaling (Shh) pathway - cell viability counter screen (AID 1259366); further: nearly all actives have a fitted effect of over 50% in size; further: potency means the concentration at half of the fitted maximal effect
Outline: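 Cytotoxicity counter screen: CellTiter-Fluor reagent added after 23 h compound exposure, then 1 h at 37C and fluorescence read. Cells were 3T3 Gli1-Luc, seeded 2,000 per well and dosed 4 h post-plating.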

[5] = qHTS assay to identify small molecule antagonists of the sonic hedgehog signaling (Shh) pathway - cell viability counter screen (AID 1259367); further: nearly all actives have a fitted effect of over 55% in size; further: potency means the concentration at half of the fitted maximal effect
Outline: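 Viability was read by CellTiter-Fluor fluorescence in the same wells, reagent added 23 hr into compound treatment and incubated 1 hr at 37C. The 3T3 Gli1-Luc reporter cells (2,000/well) received conditioned medium after compound and ran 24 hr.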

[6] = qHTS assay to identify small molecule agonists of the sonic hedgehog signaling (Shh) pathway (AID 1259368; calls by dose curve;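 further: NIH/3T3-derived 3T3Gli1-Luc cells carrying a stable Gli1-driven firefly luciferase reporter; series mostly up to about 92 µM; nearly all actives have a fitted effect of over 15% in size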)
Outline: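 Read-out: firefly luciferase luminescence from a Gli1 response element reporter stably integrated in NIH/3T3-derived 3T3Gli1-Luc cells, measured 30 min at room temperature after reagent addition. Compound exposure lasted 24 hr at 37 C, 5% CO2.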

[7] = qHTS assay to identify small molecule antagonists of the sonic hedgehog signaling (Shh) pathway (AID 1259369; calls by dose curve; further: nearly all actives have a fitted effect of over 45% in size; further: potency means the concentration at half of the fitted maximal effect)
Outline: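 Luminescence readout: firefly Luc under Gli1 response element in 3T3Gli1-Luc cells (NIH/3T3 clone). Antagonist mode, stimulation by conditioned medium; compound exposure 24hr at 37 C, 5% CO2.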

[8] = molecular target: Estrogen receptor beta (Homo sapiens) (UniProt Q92731); test: qHTS assay to identify small molecule agonists of the estrogen receptor beta (ER-beta) signaling pathway (AID 1259377; active means well fitted activation curve with a large enough effect in the signal ratio in the repeat runs, not every such curve was filed as active; the % refers to the signal ratio)
Outline: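 Ratiometric beta-lactamase FRET read-out came after 2 h substrate loading at room temperature. It followed 16 h compound treatment at 37C of GripTite HEK293T cells carrying a UAS-bla reporter, plated in 2% charcoal-stripped FBS medium.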

[9] = molecular target: Estrogen receptor beta (Homo sapiens) (UniProt Q92731); test: qHTS assay to identify small molecule antagonists of the estrogen receptor beta (ER-beta) signaling pathway (AID 1259378; active means well fitted inhibition curve with a large enough effect in the signal ratio in the repeat runs, not every such curve was filed as active; the % refers to the signal ratio)
Outline: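 Antagonist mode: compounds added to beta-lactamase reporter HEK293T ER-beta-UAS cells stimulated with E2 (1nM final), 16 hr at 37C. LiveBLAzer B/G FRET substrate, 2 hours room temperature, fluorescence read-out.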

[10] = qHTS assay to identify small molecule agonists of the estrogen receptor beta (ER-beta) signaling pathway - cell viability counter screen (AID 1259380); further: nearly all actives have a fitted effect of over 30% in size; further: potency means the concentration at half of the fitted maximal effect
Outline: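 Luminescence read-out (CellTiter-Glo, 30 min, room temp) taken in the same wells as the beta-lactamase reporter assay; ER-beta-UAS-bla HEK293T cells exposed to DMSO-dissolved compounds for 16 hr at 37C in 2% charcoal-stripped FBS medium.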

[11] = qHTS assay to identify small molecule antagonists of the estrogen receptor beta (ER-beta) signaling pathway - cell viability counter screen (AID 1259382);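 further: HEK293T cells carrying ER-beta-UAS-bla reporter stimulated with estradiol; series mostly up to about 92 µM; nearly all actives have a fitted effect of over 55% in size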
Outline: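 Luminescent ATP read-out (CellTiter-Glo, 30 min, RT) taken in the same wells as the bla reporter assay. HEK293T ER-beta-UAS-bla cells in 2% charcoal-stripped FBS were exposed to compounds with 1nM E2 for 16 hr at 37C.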

[12] = molecular target: Estrogen receptor (Homo sapiens) (UniProt P03372); test: qHTS assay to identify small molecule agonists of the estrogen receptor alpha (ER-alpha) signaling pathway in the presence of an antagonist (AID 1259383; calls by dose curve; further: nearly all actives have a fitted effect of over 15% in size; further: potency means the concentration at half of the fitted maximal effect; on activation: top concentration of the series differs between compounds)
Outline: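 Luciferase luminescence (ONE-Glo, 30min at room temperature) measured in VM7Luc4E2 cells after 22hr compound exposure at 15 concentrations, with 10.0nM ICI-182,780 final present; cells express endogenous ER-alpha and carry four EREs upstream of luciferase.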

[13] = molecular target: Thyrotropin receptor (Homo sapiens) (UniProt P16473); test: qHTS assay to identify small molecule antagonists of the thyroid stimulating hormone receptor (TSHR) signaling pathway (AID 1259385; calls by dose curve; further: nearly all actives have a fitted effect of over 20% in size)
Outline: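 Antagonist mode: compound-treated TSHR-expressing HEK293 cells were stimulated with 1.5 ng/mL TSH (final) in presence of Ro20-1724 for 30 min at RT. HTRF cAMP detection after 1 h; each compound tested at 15 concentrations, triplicate.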

[14] = qHTS assay to identify small molecule agonists of the estrogen receptor alpha (ER-alpha) signaling pathway in the presence of an antagonist - cell viability counter screen (AID 1259386);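 further: series mostly up to about 92 µM; cells exposed to compounds for 22 h at 37 °C before the viability read; nearly all actives have a fitted effect of over 30% in size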
Outline: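 Read-out: CellTiter-Fluor fluorescence after 1hr reagent incubation, measured in the same wells as the luciferase readout. VM7Luc4E2 cells were exposed to 15 compound concentrations with 10.0nM ICI-182,780 for 22hr at 37C.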

[15] = molecular target: Progesterone receptor (Homo sapiens) (UniProt P06401); test: qHTS assay to identify small molecule agonists of the progesterone receptor (PR) signaling pathway (AID 1346784; calls by dose curve; further: nearly all actives have a fitted effect of over 30% in size)
Outline: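 Agonist qHTS: compounds pinned onto 3,000 PR-UAS-bla HEK 293T cells per well in charcoal-stripped serum medium, 16hr at 37C, then beta-lactamase activity measured by LiveBLAzer FRET fluorescence after 2 hours at room temperature.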

[16] = qHTS assay to identify small molecule agonists of the androgen receptor (AR) signaling pathway in the presence of an antagonist - cell viability counter screen (AID 1259379); further: nearly all actives have a fitted effect of over 25% in size; further: potency means the concentration at half of the fitted maximal effect;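 on activity change, negative = cytotoxicity: MDA-kb2 human breast cancer cells carrying an MMTV luciferase reporter; series mostly up to about 92 µM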
Outline: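 Viability counter screen: CellTiter-Fluor fluorescence, measured in the same wells as the luciferase read-out. MDA-kb2 cells, 3,000/well, with nilutamide at 3.0uM final and compounds at 15 concentrations, 16 hr at 37C, 0% CO2.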

[17] = qHTS assay to identify small molecule agonists or antagonists of the thyroid stimulating hormone receptor (TSHR) signaling pathway - wild type cell line counter screen (AID 1259384; calls by dose curve)
Outline: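 Counter screen in untransfected Hek293: compounds (15-point titration, triplicate) plus phosphodiesterase inhibitor Ro20-1724 added after 18 h plating; 30 min RT. Intracellular cAMP via competitive d2/cryptate immunoassay, 1 h incubation.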
On the % scale 0 is the no-effect control and ±100 the full control effect.

Sequence of Estrogen receptor (Homo sapiens) (P03372 whole entry, looked up): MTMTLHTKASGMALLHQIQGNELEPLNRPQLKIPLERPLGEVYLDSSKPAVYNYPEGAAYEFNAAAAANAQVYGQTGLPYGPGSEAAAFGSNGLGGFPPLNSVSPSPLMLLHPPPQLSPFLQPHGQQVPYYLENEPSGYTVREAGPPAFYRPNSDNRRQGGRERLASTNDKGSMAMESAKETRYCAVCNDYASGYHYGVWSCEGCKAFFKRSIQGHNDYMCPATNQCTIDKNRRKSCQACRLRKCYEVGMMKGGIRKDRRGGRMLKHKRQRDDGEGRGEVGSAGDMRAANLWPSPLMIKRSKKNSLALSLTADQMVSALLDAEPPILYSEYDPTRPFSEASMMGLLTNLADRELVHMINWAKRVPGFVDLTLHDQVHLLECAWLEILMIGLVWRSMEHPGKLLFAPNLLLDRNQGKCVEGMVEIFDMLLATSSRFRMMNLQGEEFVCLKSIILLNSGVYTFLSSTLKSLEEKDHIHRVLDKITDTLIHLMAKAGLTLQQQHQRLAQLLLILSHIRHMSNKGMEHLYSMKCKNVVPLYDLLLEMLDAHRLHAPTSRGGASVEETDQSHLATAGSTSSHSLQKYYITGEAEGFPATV
Sequence of Estrogen receptor beta (Homo sapiens) (Q92731 whole entry, looked up): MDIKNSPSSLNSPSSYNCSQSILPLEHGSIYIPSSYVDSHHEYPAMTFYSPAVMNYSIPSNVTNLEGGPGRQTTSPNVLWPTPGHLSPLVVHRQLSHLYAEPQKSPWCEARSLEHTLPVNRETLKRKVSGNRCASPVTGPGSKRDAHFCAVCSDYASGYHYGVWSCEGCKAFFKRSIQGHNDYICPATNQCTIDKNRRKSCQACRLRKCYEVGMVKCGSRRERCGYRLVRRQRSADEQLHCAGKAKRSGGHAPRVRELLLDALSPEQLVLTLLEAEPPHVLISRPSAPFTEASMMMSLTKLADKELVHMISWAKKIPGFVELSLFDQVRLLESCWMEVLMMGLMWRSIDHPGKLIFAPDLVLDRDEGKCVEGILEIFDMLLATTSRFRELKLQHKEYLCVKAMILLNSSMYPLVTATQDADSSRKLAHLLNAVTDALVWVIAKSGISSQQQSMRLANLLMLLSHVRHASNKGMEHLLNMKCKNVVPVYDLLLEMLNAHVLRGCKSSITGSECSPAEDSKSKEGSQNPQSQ
Sequence of Progesterone receptor (Homo sapiens) (P06401 whole entry, looked up): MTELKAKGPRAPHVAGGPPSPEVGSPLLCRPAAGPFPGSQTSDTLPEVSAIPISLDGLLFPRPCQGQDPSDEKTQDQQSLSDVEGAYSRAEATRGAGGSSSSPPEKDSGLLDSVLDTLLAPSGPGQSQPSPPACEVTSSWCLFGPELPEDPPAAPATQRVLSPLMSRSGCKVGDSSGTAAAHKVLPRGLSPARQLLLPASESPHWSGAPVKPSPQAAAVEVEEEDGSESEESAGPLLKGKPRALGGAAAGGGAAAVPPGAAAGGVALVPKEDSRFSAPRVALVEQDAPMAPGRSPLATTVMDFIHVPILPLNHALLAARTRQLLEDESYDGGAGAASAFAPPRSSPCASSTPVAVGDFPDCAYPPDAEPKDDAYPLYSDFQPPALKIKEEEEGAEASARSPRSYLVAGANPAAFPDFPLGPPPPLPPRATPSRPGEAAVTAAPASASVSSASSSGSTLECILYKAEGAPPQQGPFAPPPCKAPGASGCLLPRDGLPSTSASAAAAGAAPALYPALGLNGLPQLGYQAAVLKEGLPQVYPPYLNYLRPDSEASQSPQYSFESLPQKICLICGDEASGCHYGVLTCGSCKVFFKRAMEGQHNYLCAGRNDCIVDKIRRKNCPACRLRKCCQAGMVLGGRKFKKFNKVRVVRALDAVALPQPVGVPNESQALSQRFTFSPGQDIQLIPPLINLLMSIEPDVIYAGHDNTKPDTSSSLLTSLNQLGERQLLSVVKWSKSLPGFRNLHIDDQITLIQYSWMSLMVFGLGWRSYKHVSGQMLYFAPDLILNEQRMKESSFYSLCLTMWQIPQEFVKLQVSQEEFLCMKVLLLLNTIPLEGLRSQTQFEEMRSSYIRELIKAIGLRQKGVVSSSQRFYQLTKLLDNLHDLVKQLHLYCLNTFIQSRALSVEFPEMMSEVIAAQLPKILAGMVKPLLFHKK
Sequence of Thyrotropin receptor (Homo sapiens) (P16473 whole entry, looked up): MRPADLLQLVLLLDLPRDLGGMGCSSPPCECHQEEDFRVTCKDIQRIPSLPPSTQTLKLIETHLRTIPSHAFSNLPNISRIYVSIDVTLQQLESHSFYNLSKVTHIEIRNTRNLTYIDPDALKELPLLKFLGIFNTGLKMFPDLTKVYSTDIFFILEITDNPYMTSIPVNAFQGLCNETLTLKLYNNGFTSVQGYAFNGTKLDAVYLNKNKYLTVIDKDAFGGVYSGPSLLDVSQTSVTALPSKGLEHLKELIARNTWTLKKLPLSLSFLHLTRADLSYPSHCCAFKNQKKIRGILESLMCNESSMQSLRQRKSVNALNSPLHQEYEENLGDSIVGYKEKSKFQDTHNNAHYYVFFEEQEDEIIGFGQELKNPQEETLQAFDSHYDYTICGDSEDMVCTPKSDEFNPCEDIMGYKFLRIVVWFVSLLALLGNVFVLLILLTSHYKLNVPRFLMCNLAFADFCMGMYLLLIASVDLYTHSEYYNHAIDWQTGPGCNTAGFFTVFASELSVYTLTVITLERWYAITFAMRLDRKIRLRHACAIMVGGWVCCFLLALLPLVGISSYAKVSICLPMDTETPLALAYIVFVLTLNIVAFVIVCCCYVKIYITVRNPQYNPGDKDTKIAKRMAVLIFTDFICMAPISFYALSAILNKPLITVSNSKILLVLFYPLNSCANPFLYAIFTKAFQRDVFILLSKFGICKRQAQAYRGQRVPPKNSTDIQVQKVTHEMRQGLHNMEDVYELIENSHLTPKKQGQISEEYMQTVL

CC(=O)c1ccccc1N
inactive: Potency [1] | Potency [2] | Potency [3] | Potency [4] | Potency [5] | Potency [6] | Potency [7] | Potency [8] | Potency [9] | Potency [10] | Potency [11] | Potency [12] | Potency [13] | Potency [14] | outcome [15]

CCCCCCCC/C=C\CCCCCCCC(=O)OCCOC(=O)CCCCCCC/C=C\CCCCCCCC
inactive: Potency [1] | Potency [2] | Potency [3] | Potency [4] | Potency [5] | Potency [6] | Potency [7] | Potency [9] | Potency [16] | Potency [10] | Potency [11] | Potency [12] | Potency [13] | Potency [14] | outcome [15]

CC(C)C(=O)OCc1ccccc1
inactive: Potency [1] | Potency [2] | Potency [3] | Potency [4] | Potency [5] | Potency [6] | Potency [7] | Potency [8] | Potency [9] | Potency [16] | Potency [10] | Potency [11] | Potency [12] | outcome [17] | Potency [13] | Potency [14] | outcome [15]

O=C1OC(=O)c2cccc3cccc1c23
inactive: Potency [1] | Potency [2] | Potency [3] | Potency [4] | Potency [5] | Potency [6] | Potency [7] | Potency [8] | Potency [9] | Potency [16] | Potency [10] | Potency [11] | Potency [12] | outcome [17] | Potency [13] | Potency [14] | outcome [15]

CCOC(=O)COc1ccc(C)cc1
inactive: Potency [1] | Potency [2] | Potency [3] | Potency [4] | Potency [5] | Potency [6] | Potency [7] | Potency [8] | Potency [9] | Potency [16] | Potency [10] | Potency [11] | Potency [12] | outcome [17] | Potency [13] | Potency [14] | outcome [15]

CCc1c(C(=O)O)c(=O)cnn1-c1ccc(Cl)cc1
inactive: Potency [1] | Potency [2] | Potency [3] | Potency [4] | Potency [5] | Potency [6] | Potency [7] | Potency [8] | Potency [9] | Potency [10] | Potency [11] | Potency [12] | outcome [17] | Potency [13] | Potency [14] | outcome [15]

CCc1cccc(CC)c1N(COC)C(=O)CS(=O)(=O)O
inactive: Potency [1] | Potency [2] | Potency [3] | Potency [4] | Potency [5] | Potency [6] | Potency [7] | Potency [8] | Potency [9] | Potency [16] | Potency [10] | Potency [11] | Potency [12] | outcome [17] | Potency [14] | outcome [15]

CCN(CC)CCCN(c1ccccc1)C1Cc2ccccc2C1
active: Potency [7] 15 µM | Potency [16] 29.8 µM | Potency [10] 11.9 µM
inactive: Potency [1] | Potency [2] | Potency [3] | Potency [4] | Potency [5] | Potency [6] | Potency [8] | Potency [12] | outcome [17] | Potency [13] | Potency [14] | outcome [15]

CCCCCCCOC(=O)c1ccc(O)cc1
active: Potency [7] 43.3 µM | Potency [10] 30.7 µM and 24.3 µM | Potency [12] 48.6 µM
inactive: Potency [1] | Potency [2] | Potency [3] | Potency [4] | Potency [5] | Potency [6] | Potency [8] | Potency [16] | Potency [14]

CNC(=S)NN
inactive: Potency [2] | Potency [3] | Potency [6] | Potency [16] | Potency [12] | outcome [17] | Potency [13] | Potency [14]
active: Potency [1] 48.6 µM | Potency [4] 30.6 µM | Potency [5] 17.2 µM | Potency [7] 3.44 µM | Potency [10] 17.2 µM

CC(C)c1ccccc1N
inactive: Potency [1] | Potency [2] | Potency [3] | Potency [4] | Potency [5] | Potency [6] | Potency [7] | Potency [16] | Potency [10] | Potency [11] | Potency [12] | outcome [17] | Potency [13] | Potency [14]

C(=C/c1ccccc1)/c1ccccc1
inactive: Potency [1] | Potency [2] | Potency [3] | Potency [4] | Potency [5] | Potency [6] | Potency [7] | Potency [16] | Potency [10] | Potency [11] | Potency [12] | outcome [17] | Potency [13] | Potency [14] | outcome [15]

CCCCCCCCCCCCCCCC
inactive: Potency [1] | Potency [2] | Potency [3] | Potency [4] | Potency [5] | Potency [6] | Potency [7] | Potency [16] | Potency [10] | Potency [11] | Potency [12] | outcome [17] | Potency [13] | Potency [14]

O=C=NCc1cccc(CN=C=O)c1
inactive: activity change, negative = inhibition [1] 2.93% [at 19 µM] | activity change, negative = inhibition [2] 3.12% [at 19 µM] | activity change, negative = cytotoxicity [3] 0.277% [at 19 µM] | viability change, negative = cytotoxic [4] 4.73% [at 19 µM] | viability change, negative = cytotoxic [5] -1.32% [at 19 µM] | activity change [6] -1.18% [at 18.9 µM, active compounds read high] | activity change, negative = inhibition [7] 11.1% [at 19 µM] | activity change, negative = cytotoxicity [16] -5.15% [at 19 µM] | activity change, negative = cytotoxicity [10] 2.31% [at 19 µM] | activity change, negative = cytotoxicity [11] 13% [at 19 µM] | activation [12] 0.099% [at 19 µM] | cAMP activity change [17] -0.613% [at 18.9 µM] | activity change, negative = inhibition [13] 2.52% [at 19 µM] | activity change, negative = cytotoxicity [14] 1.12% [at 19 µM] | activation [15] -0.779% [at 19 µM]

COc1cccc(O)c1
inactive: Potency [1] | Potency [2] | Potency [3] | Potency [4] | Potency [5] | Potency [6] | Potency [7] | Potency [16] | Potency [10] | Potency [11] | Potency [12] | Potency [14] | outcome [15]

From PubChem BioAssay (Tox21)
